Source: the supplement of paper PMC8728848
The full list was thinned out, with the strongest signals kept by preference.

How the values were obtained:
Test in all cases: glycan array binding signal (z-score within array); higher = stronger binding
Conditions in all cases: glycan notation: IUPAC condensed, linker removed
[1] = target: Fuc(a1-2)Gal(b1-4)GlcNAc(b1-3)Gal(b1-4)GlcNAc
Method in brief: (§1)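 Glycan array data came from 3228 arrays in the Consortium for Functional Glycomics database, and only arrays with an available protein sequence were kept. Glycan names were put into IUPAC-condensed notation, and columns mapping to the same glycan were averaged. The binding signal is a within-array Z-score, averaged across arrays of one protein sequence run at different concentrations or buffers and across linkers. A negative Z-score can be read as non-binding.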

[2] = target: Fuc(a1-2)Gal(b1-4)GlcNAc(b1-3)Gal(b1-4)GlcNAc(b1-2)Man(a1-3)[Fuc(a1-2)Gal(b1-4)GlcNAc(b1-3)Gal(b1-4)GlcNAc(b1-2)Man(a1-6)]Man(b1-4)GlcNAc(b1-4)GlcNAc
Method in brief: as §1

[3] = target: Fuc(a1-2)[Gal(a1-3)]Gal(b1-3)GlcNAc
Method in brief: as §1

[4] = target: Fuc(a1-3)[Gal3S(b1-4)]Glc
Method in brief: as §1

Gal(a1-3)Gal(b1-3)GlcNAc = target: Gal(a1-3)Gal(b1-3)GlcNAc
Method in brief: as §1

Gal(a1-3)Gal(b1-4)Glc = target: Gal(a1-3)Gal(b1-4)Glc
Method in brief: as §1

[5] = target: Gal(a1-3)Gal(b1-4)GlcNAc(b1-6)GalNAc
Method in brief: as §1

[6] = target: Gal(b1-3)GlcNAc(a1-3)Gal(b1-4)GlcNAc
Method in brief: as §1

[7] = target: Gal(b1-3)GlcNAc(b1-3)Gal(b1-4)GlcNAc(b1-3)Gal(b1-4)GlcNAc(b1-2)[Gal(b1-3)GlcNAc(b1-3)Gal(b1-4)GlcNAc(b1-3)Gal(b1-4)GlcNAc(b1-6)]Man(a1-6)[Gal(b1-3)GlcNAc(b1-3)Gal(b1-4)GlcNAc(b1-3)Gal(b1-4)GlcNAc(b1-2)Man(a1-3)]Man(b1-4)GlcNAc(b1-4)[Fuc(a1-6)]GlcNAc
Method in brief: as §1

[8] = target: Gal(b1-3)[Fuc(a1-4)]GlcNAc(b1-2)Man
Method in brief: as §1

[9] = target: Gal(b1-3)[Fuc(a1-4)]GlcNAc(b1-3)Gal(b1-3)[Fuc(a1-4)]GlcNAc
Method in brief: as §1

[10] = target: Gal(b1-4)GalNAc(a1-3)[Fuc(a1-2)]Gal(b1-4)GlcNAc
Method in brief: as §1

[11] = target: Gal(b1-4)GalNAc(b1-3)[Fuc(a1-2)]Gal(b1-4)GlcNAc
Method in brief: as §1

[12] = target: Gal(b1-4)GlcNAc(b1-3)Gal(b1-4)GlcNAc(b1-3)Gal(b1-4)GlcNAc(b1-3)Gal(b1-4)GlcNAc(b1-2)[Gal(b1-4)GlcNAc(b1-3)Gal(b1-4)GlcNAc(b1-3)Gal(b1-4)GlcNAc(b1-3)Gal(b1-4)GlcNAc(b1-6)]Man(a1-6)[Gal(b1-4)GlcNAc(b1-3)Gal(b1-4)GlcNAc(b1-3)Gal(b1-4)GlcNAc(b1-3)Gal(b1-4)GlcNAc(b1-2)Man(a1-3)]Man(b1-4)GlcNAc(b1-4)[Fuc(a1-6)]GlcNAc
Method in brief: as §1

[13] = target: Gal(b1-4)GlcNAc(b1-3)Gal(b1-4)GlcNAc(b1-3)[Gal(b1-4)GlcNAc(b1-3)Gal(b1-4)GlcNAc(b1-6)]GalNAc
Method in brief: as §1

[14] = target: Gal3S(b1-4)[Fuc(a1-3)]GlcNAc6S
Method in brief: as §1

GalNAc(b1-3)Gal = target: GalNAc(b1-3)Gal
Method in brief: as §1

GalNAc(b1-4)Gal(b1-4)Glc = target: GalNAc(b1-4)Gal(b1-4)Glc
Method in brief: as §1

[15] = target: GalNAc3S(b1-4)[Fuc(a1-3)]GlcNAc
Method in brief: as §1

GalNAc4S6S(b1-4)GlcNAc = target: GalNAc4S6S(b1-4)GlcNAc
Method in brief: as §1

Glc(a1-4)Glc = target: Glc(a1-4)Glc
Method in brief: as §1

[16] = target: Glc(a1-6)Glc(a1-6)Glc(a1-6)Glc
Method in brief: as §1

[17] = target: GlcNAc(a1-3)Gal(b1-4)GlcNAc
Method in brief: as §1

[18] = target: GlcNAc(a1-4)Gal(b1-4)GlcNAc(b1-3)Gal(b1-4)GlcNAc(b1-3)Gal(b1-4)GlcNAc
Method in brief: as §1

[19] = target: GlcNAc(b1-3)Gal(b1-4)GlcNAc(b1-2)Man(a1-3)[GlcNAc(b1-3)Gal(b1-4)GlcNAc(b1-2)Man(a1-6)]Man(b1-4)GlcNAc(b1-4)GlcNAc
Method in brief: as §1

[20] = target: GlcNAc(b1-3)Gal(b1-4)GlcNAc(b1-2)[GlcNAc(b1-3)Gal(b1-4)GlcNAc(b1-6)]Man(a1-6)[GlcNAc(b1-3)Gal(b1-4)GlcNAc(b1-2)Man(a1-3)]Man(b1-4)GlcNAc(b1-4)GlcNAc
Method in brief: as §1

[21] = target: GlcNAc(b1-3)Gal(b1-4)GlcNAc(b1-3)Gal(b1-4)GlcNAc(b1-3)Gal(b1-4)GlcNAc(b1-2)[GlcNAc(b1-3)Gal(b1-4)GlcNAc(b1-3)Gal(b1-4)GlcNAc(b1-3)Gal(b1-4)GlcNAc(b1-6)]Man(a1-6)[GlcNAc(b1-3)Gal(b1-4)GlcNAc(b1-3)Gal(b1-4)GlcNAc(b1-3)Gal(b1-4)GlcNAc(b1-2)Man(a1-3)]Man(b1-4)GlcNAc(b1-4)[Fuc(a1-6)]GlcNAc
Method in brief: as §1

[22] = target: GlcNAc(b1-4)GlcNAc(b1-4)GlcNAc
Method in brief: as §1

[23] = target: GlcNAc(b1-4)GlcNAc(b1-4)GlcNAc(b1-4)GlcNAc(b1-4)GlcNAc(b1-4)GlcNAc
Method in brief: as §1

[24] = target: GlcNAc(b1-6)Gal(b1-4)GlcNAc
Method in brief: as §1

B1: EULS2 M3 (Oryza sativa) (protein)
chain: MVYCRANPNYAMTARNGAVVLAPANPKDEYQHWIKDMRWSTSIKDEEGYPAFALVNKATGQAIKHSLGQSHPVRLVPYNPEVMDESVLWTESRDVGNGFRCIRMVNNIYLNFDAFHGDKYHGGVRDGTDIVLWKLCEGDSLRWKIQPYYILEQKLISEEDLNSAVDHHHHHH
[1]
  glycan array binding signal (z-score): 0.227
[2]
  glycan array binding signal (z-score): 0.177
[3]
  glycan array binding signal (z-score): 1.44
[4]
  glycan array binding signal (z-score): 0.485
Gal(a1-3)Gal(b1-3)GlcNAc
  glycan array binding signal (z-score): 8.25
Gal(a1-3)Gal(b1-4)Glc
  glycan array binding signal (z-score): 0.227
[5]
  glycan array binding signal (z-score): -0.929
[6]
  glycan array binding signal (z-score): 2.02
[7]
  glycan array binding signal (z-score): 1.66
[8]
  glycan array binding signal (z-score): 1.17
[9]
  glycan array binding signal (z-score): 2.13
[10]
  glycan array binding signal (z-score): -0.34
[11]
  glycan array binding signal (z-score): -0.158
[12]
  glycan array binding signal (z-score): 0.461
[13]
  glycan array binding signal (z-score): 0.234
[14]
  glycan array binding signal (z-score): 2.11
GalNAc(b1-3)Gal
  glycan array binding signal (z-score): 2.46
GalNAc(b1-4)Gal(b1-4)Glc
  glycan array binding signal (z-score): 0.053
[15]
  glycan array binding signal (z-score): -0.623
GalNAc4S6S(b1-4)GlcNAc
  glycan array binding signal (z-score): 0.056
Glc(a1-4)Glc
  glycan array binding signal (z-score): 0.668
[16]
  glycan array binding signal (z-score): 1.67
[17]
  glycan array binding signal (z-score): -0.405
[18]
  glycan array binding signal (z-score): -0.139
[19]
  glycan array binding signal (z-score): -0.171
[20]
  glycan array binding signal (z-score): 0.562
[21]
  glycan array binding signal (z-score): 0.306
[22]
  glycan array binding signal (z-score): -0.413
[23]
  glycan array binding signal (z-score): -0.977
[24]
  glycan array binding signal (z-score): 1.64
